Entries with a potency or affinity are not part of this list. Calls of active or inactive are those of the source.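 The calls were made as follows: active = compounds lowering fluorescence whose fitted half-maximal dose is at most twice the top valid dose; inconclusive = flat fit between -70% and -30%, or poor curve fit; inactive = the rest.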
Biological target: Caspase-8 (Homo sapiens) (UniProt Q14790)
Experiment: caspase-8 inhibition counter-screen, dose response, selectivity assay for caspase-6 inhibitor project, biochemical, Z-IETD-R110 fluorescence, cherry-picked samples (AID 743294)

Caspase-8 (Homo sapiens), sequence (Q14790 whole entry, looked up): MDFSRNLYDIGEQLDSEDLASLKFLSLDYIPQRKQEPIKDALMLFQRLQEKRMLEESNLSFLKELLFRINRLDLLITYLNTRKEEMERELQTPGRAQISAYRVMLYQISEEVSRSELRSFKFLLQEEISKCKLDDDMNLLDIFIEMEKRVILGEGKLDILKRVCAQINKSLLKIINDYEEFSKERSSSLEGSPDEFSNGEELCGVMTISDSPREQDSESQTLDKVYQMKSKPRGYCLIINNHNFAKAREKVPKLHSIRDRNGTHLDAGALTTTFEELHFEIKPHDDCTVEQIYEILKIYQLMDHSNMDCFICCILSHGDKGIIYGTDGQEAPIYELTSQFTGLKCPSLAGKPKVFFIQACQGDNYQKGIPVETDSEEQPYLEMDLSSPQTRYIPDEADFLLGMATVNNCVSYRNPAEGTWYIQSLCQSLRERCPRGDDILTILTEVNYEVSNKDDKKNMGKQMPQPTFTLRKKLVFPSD

## CC(Cc1ccc(O)cc1)NCC(O)c1ccc(O)c(O)c1 (configuration not stated)
  outcome: inactive

## CN1CCc2cc3c(c4c2C1Cc1ccccc1-4)OCO3 (configuration not stated)
  outcome: inactive

— PubChem BioAssay AID743294 (Broad Institute, 2014)
